Tg IFNy HTS: inhibitors of Toxoplasma gondii growth with IFN-gamma; Toxoplasma gondii growth in IFN-gamma-treated host cells; stronger effect = lower value; activity change, negative = inhibition, % (test concentration not listed); 3.8% of 69,000 active; AID 1259416; in the data active = activity change below about -70%, passing the limit was not always enough;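 note: host cells are HeLa cells infected with Toxoplasma gondii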
Active calls of the source: *. This excerpt belongs to a sample that is enriched for hits.

SMILES	Tg IFNy HTS
CC(C)C(=O)C1c2c(ncn2C)CCN1Cc1cccnc1 (centres undefined)	14.1
COc1cc(N2CCC(N(C)C)CC2)ccc1Nc1ncc(Cl)c(Nc2ccccc2P(C)(C)=O)n1	-73.7*
COc1ccc(S(=O)(=O)NCC(C)n2cncn2)cc1 (centres undefined)	-4.2
Fc1cccc(CSc2nc(NC3CCCCC3)c3ccccc3n2)c1	-75.8*
COc1ccc(-c2nc(CCNC(=O)c3ccccc3F)cs2)cc1	412.4
CCCN1CCN(C(=O)c2nc(-c3ccc(C)cc3)n3c2CCCCC3)CC1	239.7
c1ccc(CN2CCN(c3ncnc4ccccc34)CC2)cc1	-85.7*
O=C(NC(NC(=S)Nc1ccc(F)c([N+](=O)[O-])c1)C(Cl)(Cl)Cl)C(c1ccccc1)c1ccccc1 (centres undefined)	-81.1*
CCOCCCNC(c1ccccc1)c1ccncc1 (centres undefined)	3.2
O=C(NCc1cccc(Cl)c1)c1c(O)c2cccnc2n(-c2ccccc2)c1=O	-83.1*
CCOc1ncccc1-c1cncnc1	-2.6
Cc1ccccc1-n1nc(C)c2c1CC(C)(C)CC2=O	-30.1
CCCc1cc(Cn2ccnc2-c2nccn2C)on1	6.6
COc1ccc(NC(=O)Cc2cccs2)cc1OC	8.3
CC(=O)Nc1ccc(-c2c(-c3ccccc3)ncn2Cc2ccco2)cc1	-3.3
CCc1cn[nH]c1C1CCN(Cc2ccccc2OCCO)CC1	-6.0
CC(=O)N[C@@H](CSC/C=C(\C)CC/C=C(\C)CCC=C(C)C)C(=O)O	-21.7
COC(=O)c1cc(C2CC2)nc2c1c(=O)n(Cc1nc(-c3ccccc3Cl)oc1C)c(=O)n2C	-6.9
CC(C)c1csc(NC(=O)CC2CCN(Cc3ccccn3)CC2)n1	-11.4
Cc1c(Br)ccc(NC(=O)COC(=O)c2cccs2)c1C	62.7
CS(=O)(=O)c1cnc(N2CCCCC2)nc1C1CCN(C(=O)Cc2ccsc2)CC1	-18.7
COc1ccc(CCC(=O)N2CCC3(CC2)Nc2ccccc2-n2cccc23)cc1	-115.0*
Cc1ccccc1C(=O)NCCc1csc(-c2ccc(Cl)cc2)n1	-31.6
Cc1ccc(CNC(=O)Cn2ncc3c(N4CCCCC4)ncnc32)cc1	-102.9*
O=c1cc(CSc2nc3ccccc3s2)nc(N2CCN(Cc3ccccc3)CC2)[nH]1	142.7
SMILES	Tg IFNy HTS
O=C(NCc1ccccc1)Nc1ccc(-c2nc(-c3ccccc3)co2)cc1	41.8
CCOc1ccc(C(=O)NC2CCN(S(=O)(=O)c3ccccc3)CC2)cc1	-83.8*
Cc1ccc(NC(=O)CN2C(=O)CCc3cc(S(=O)(=O)N4CCC(C)CC4)ccc32)cc1F	-47.5
CN=C(NC#N)Nc1ccc(C2=NNC(=O)CC2C)cc1 (centres undefined)	14.0
CN1CC2(CCN(C(=O)c3n[nH]c4ccccc34)CC2)CC1C(=O)O (centres undefined)	6.1
COc1ccc(-c2nc3c(s2)CN(S(=O)(=O)c2ccc(F)cc2)CC3)cc1OC	18.2
CO[C@H]1CCN(C2CCOCC2)C[C@@H]1Cc1ccccc1	4.4
CC1(C2CCN(C(=O)c3cnccn3)CC2)CCCCN(CCc2ccccc2)C1=O (centres undefined)	-6.7
Clc1ccc(-c2nnc(-c3nc(NCc4ccccc4)c4ccccc4n3)o2)cc1	136.6
Cc1ccc2nc(-c3ccc(-c4ccccc4)s3)cn2c1	79.8
Cc1nn(-c2ccccc2)c(Cl)c1C(=O)Oc1ccc(OCc2ccccc2)cc1	-97.4*
Cc1nc(C)c(C(=O)N2CC(C(=O)N3CCCCCC3)C2)o1	-4.7
COC1C2CCC1N(Cc1ccc3c(c1)OCO3)CCO2 (centres undefined)	-45.7
COc1cccc(OCCN2CCN(c3ncnc4c3CCNC4)CC2)c1	-52.6
Cc1ccc(-c2nc(C)c(CCNC(=O)C(=O)Nc3c(C)cc(C)cc3C)s2)cc1	-44.7
Cc1cc(Cl)cc(Cl)c1CNC(=O)C1CC2(CCNCC2)CN1 (centres undefined)	-4.7
COc1cccc(NC(=O)N2CCC3(CC2)CC[C@@]2(C(=O)N4CCCC4)CN(C)C[C@H]32)c1	0.5
Cc1oc(C2CCN(C(=O)c3cc4ccccc4[nH]3)CC2)nc1C(=O)N1CCSCC1	-48.4
Cc1c(C(=O)OCc2ccccc2)sc(N)c1C#N	135.5
Cc1noc2nc(C(C)C)cc(C(=O)NCc3ccc(CN4CCCC4=O)cc3)c12	12.4
O=C(C1CCC2(CCN(Cc3cccc(F)c3)CC2)O1)N1CCCO1 (centres undefined)	-0.2
Cc1cccc(NC(=O)CN2C(=O)CCc3cc(S(=O)(=O)N4CCC(C)CC4)ccc32)c1	-29.6
CCOC(=O)c1nc(Nc2cc(C)c(Cl)cc2OC)c2ccccc2n1	-43.5
CN1CC2(C)CN(C(=O)c3ccccc3NCC(=O)O)CC(C)(C1)C2O (centres undefined)	52.4
C=C1SC(=Nc2cccc(OC)c2)N(C(=O)C(c2ccccc2)C2CCCC2)C1(C)C (centres undefined)	-90.2*
Cc1ccc(Sc2cccc3nc(N)nc(N)c23)cc1	-108.1*
C[C@H](NC(=O)Cc1cc(F)cc(F)c1)C(=O)N[C@@H]1C(=O)N(C)c2ccccc2-c2ccccc21	-83.1*
